The subject of test [1] is Vero E6 infected with SARS-CoV-2. Briefly: morphology score (similarity to uninfected cells); higher = more like uninfected cells. The following applies: 24 h.
For test [2] the test system is unchanged. Briefly: SARS-CoV-2 infection rate relative to infected DMSO; higher = more infection, active = 60 or less. The conditions noted are these: 24 h.

The molecule `O=C(O)CSc1nnc(Br)n1-c1ccc(C2CC2)c2ccccc12` [lesinurad] (10 µM) gave a morphology score in test [1] of 0.0859. In addition, the SARS-CoV-2 infection rate in test [2] was 95% (inactive).
Taken in the same sequence, the figures for `CC(C)(C)c1ccc(/C=C/C(=O)Nc2ccc3c(c2)OCCO3)cc1` (10 µM) were -0.068 and 110% (inactive).
For `COc1cc2nc(N3CCN(C(=O)c4ccco4)CC3)nc(N)c2cc1OC` [prazosin] (10 µM), in test [1], the morphology score is -0.0585. Further, the SARS-CoV-2 infection rate in test [2] was 107% (inactive).
`CCc1ccc(Cc2ccc3c(c2)[C@]2(OC3)O[C@H](CO)[C@@H](O)[C@H](O)[C@H]2O)cc1` [tofogliflozin] (10 µM): the morphology score in test [1] amounted to 0.023. Also, the SARS-CoV-2 infection rate in test [2] was 94.5% (inactive).
Taken in the same sequence, the figures for `OC[C@H]1O[C@H](O[C@H]2O[C@H](CO)[C@@H](O)[C@H](O)[C@H]2O)[C@H](O)[C@@H](O)[C@@H]1O` [cabaletta] (10 µM) were -0.0856 and 104% (inactive).
On the same counts, the results for `COc1nc(C)cnc1NS(=O)(=O)c1cccnc1-c1ccc(-c2nnco2)cc1` [zibotentan] (10 µM) are 0.109 and 120% (inactive).
`OC(CCN1CCCCC1)(c1ccccc1)C1CCCCC1` (stereo not given) [trihexyphenidyl] (10 µM) registered a morphology score in test [1] of 0.167. In addition, the SARS-CoV-2 infection rate in test [2] was 92% (inactive).
On the same counts, the results for `O=C1c2ccccc2-c2c(NCCc3ccccc3)c(=O)[nH]c3cccc1c23` (10 µM) are -0.00844 and 112% (inactive).
Taken in the same sequence, the figures for `CCc1nn(CCO)c(CC)c1Oc1cc(C#N)cc(C#N)c1` [lersivirine] (10 µM) were 0.162 and 97% (inactive).
On the same counts, the results for `CCN1CCN(Cc2ccc(C(=O)Nc3ccc(C)c(Oc4ccc5c(c4)CC(=O)N5)c3)cc2C(F)(F)F)CC1` (0.833333 µM) are 0.0277 and 104% (inactive).
As for `CC(=O)[C@H]1CC[C@H]2[C@@H]3CC[C@H]4C[C@H](O)CC[C@]4(C)[C@H]3CC[C@]12C` [allopregnanolone] (10 µM), the morphology score in test [1] turned out to be 0.0997. The SARS-CoV-2 infection rate in test [2] was 103% (inactive).
Taken in the same sequence, the figures for `OCc1ccccc1O` [salicyl-alcohol] (10 µM) were -0.0183 and 106% (inactive).
Taken in the same sequence, the figures for `CC(C)[N+](C)(CCC(C(N)=O)(c1ccccc1)c1ccccc1)C(C)C` [isopropamide-iodide] (10 µM) were 0.192 and 100% (inactive).
As for `O=C(O)[C@@H]1C[C@@H](C2CCCCC2)CN1C(=O)CP(=O)(O)CCCCc1ccccc1` [fosinoprilat] (10 µM), in test [1], the morphology score was found to be 0.0775. For the same molecule, the SARS-CoV-2 infection rate in test [2] is 100% (inactive).
As for `CC(CN1c2ccccc2Sc2ccccc21)N(C)C` (stereo not given) [promethazine] (10 µM), the morphology score in test [1] came out at 0.528. Also, in test [2], the SARS-CoV-2 infection rate is 67.5% (inactive).
On the same counts, the results for `CC1(C)CNc2cc(NC(=O)c3cccnc3NCc3ccncc3)ccc21` [motesanib] (10 µM) are 0.196 and 108% (inactive).
In the case of `CCOC(=O)c1ccc(N(C)c2csc(-c3ccccc3)n2)cc1` [neuropathiazol] (10 µM), the morphology score in test [1] is -0.0531. For the same molecule, the SARS-CoV-2 infection rate in test [2] is 110% (inactive).
As for `c1ccc(Cn2c(-c3ccc(OC[C@H](C4CCNCC4)n4c(-c5ccccc5)nc5ccccc54)cc3)nc3ccccc32)cc1` [deltarasin] (0.833333 µM), in test [1], the morphology score amounted to 0.147. In addition, in test [2], the SARS-CoV-2 infection rate is 96% (inactive).
Taken in the same sequence, the figures for `FC(F)(F)c1ccccc1-c1cc(C(F)(F)F)c2[nH]c(C3=NOC4(CCCCC4)C3)nc2c1` (10 µM) were -0.000445 and 104% (inactive).
In turn, `O=C(CCCCC(=O)Nc1c(I)cc(I)c(C(=O)O)c1I)Nc1c(I)cc(I)c(C(=O)O)c1I` [iodipamide] (10 µM) had a morphology score in test [1] of 0.0415. In test [2], the SARS-CoV-2 infection rate is 93% (inactive).
`Oc1nc(O)c2cn[nH]c2n1` [oxypurinol] (10 µM) displayed a morphology score in test [1] of -0.157. Besides, in test [2], the SARS-CoV-2 infection rate was 111% (inactive).
For the molecule `O[C@@H]1[C@H](O)[C@@H](CCl)O[C@H]1n1cnc2c(NC3CC4CCC3C4)ncnc21` (mixture of isomers) [5'-chloro-5'-deoxy-ENBA-(+/-)] (10 µM), the morphology score in test [1] was found to be 0.0934. Moreover, in test [2], the SARS-CoV-2 infection rate was 104% (inactive).
Consider `CCNC(=O)[C@@H]1CCCN1C(=O)[C@H](CCCNC(=N)N)NC(=O)[C@H](CC(C)C)NC(=O)[C@@H](CC(C)C)NC(=O)[C@H](Cc1ccc(O)cc1)NC(=O)[C@H](CO)NC(=O)[C@H](Cc1c[nH]c2ccccc12)NC(=O)[C@H](Cc1c[nH]cn1)NC(=O)[C@@H]1CCC(=O)N1` [leuprolide] (10 µM), for which the morphology score in test [1] is -0.258. Besides, the SARS-CoV-2 infection rate in test [2] was 118% (inactive).
On the same counts, the results for `CN1[C@@H]2CC[C@H]1C[C@@H](OC(=O)N1Cc3ccccc3NC1=O)C2` (10 µM) are 0.0635 and 108% (inactive).
In the case of `CN(C)CCOc1ccc(/C(=C(/CCCl)c2ccccc2)c2ccccc2)cc1` [toremifene] (0.833333 µM), in test [1], the morphology score was -0.0544. For the same molecule, the SARS-CoV-2 infection rate in test [2] is 112% (inactive).

(Values after the supplement of paper PMC13380429.)
